# According to PubChem BioAssay (Tox21):
# Records with an inconclusive call do not appear. Entries that show only a call come without a potency. Unmarked numbers belong to inactive results. Activity calls are given as the source filed them. Calls come from the whole dose curve; as a rule, active = well fitted curve in the direction sought with a large enough effect in the repeat runs; inconclusive = weak or mixed curves; inactive = no such curve, though single readings can be large; an effect the other way counts as inactive or inconclusive.
# Experiments:
# [1] = target: Cytochrome P450 2C19 (Homo sapiens) (UniProt P33261); assay: Cytochrome P450 Family 2 Subfamily C Member 19 (CYP2C19) small molecule antagonists: luciferase reporter qHTS assay (AID 1671197); conditions: P450-Glo CYP2C19 enzyme, luciferin luminescence, 1 h; series mostly up to 115 µM; note: nearly all actives have a fitted effect of over 65% in size
# Outline: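 Inhibition of CYP2C19 was scored from loss of luminescence in a P450-Glo proluciferin substrate assay, NADPH-started and run 1 h at 37C, with ketoconazole as positive control.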
# [2] = target: Cytochrome P450 2C9 (Homo sapiens) (UniProt P11712); assay: Cytochrome P450 Family 2 Subfamily C Member 9 (CYP2C9) small molecule antagonists: luciferase reporter qHTS assay (AID 1671198); conditions: P450-Glo CYP2C9 enzyme assay, luciferin luminescence; series mostly up to 115 µM; note: nearly all actives have a fitted effect of over 50% in size
# Outline: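 P450-Glo proluciferin substrate with CYP2C9 enzyme; 10 min RT preincubation, then NADPH regeneration 1 h at 37C; luciferin detection reagent 20 min RT, luminescence in relative luminescence units.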
# [3] = target: Cytochrome P450 1A2 (Homo sapiens) (UniProt P05177); assay: Cytochrome P450 Family 1 Subfamily A Member 2 (CYP1A2) small molecule antagonists: luciferase reporter qHTS assay (AID 1671199); conditions: P450-Glo CYP1A2 enzyme, luciferin luminescence, 1 h; series mostly up to 115 µM; note: nearly all actives have a fitted effect of over 50% in size
# Outline: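 CYP1A2 turnover of a luminogenic substrate was quantified after 1 h with NADPH regeneration at room temperature. Furafylline served as positive control.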
# [4] = target: Voltage-gated inwardly rectifying potassium channel KCNH2 (Homo sapiens) (UniProt Q12809); assay: Human Ether-a-go-go-Related Gene (hERG) channel small molecule antagonists: fluorescence cell-based qHTS assay (AID 1671200); conditions: hERG-U2OS cells, FluxOR thallium flux fluorescence; series mostly up to 76.8 µM; note: nearly all actives have a fitted effect of over 50% in size;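 for activity change, negative = inhibition: hERG-expressing U2OS cells given a thallium stimulus after FluxOR II dye loading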
# Outline: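 Quantitative HTS in hERG-U2OS cells: thallium entry through the channel reports activity, read as continuous 480/540 nm fluorescence over 2 min after stimulus addition.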
# [5] = target: Cytochrome P450 3A4 (Homo sapiens) (UniProt P08684); assay: Cytochrome P450 Family 3 Subfamily A Member 4 (CYP3A4) small molecule antagonists: luciferase reporter qHTS assay (AID 1671201); conditions: P450-Glo CYP3A4 enzyme, luciferin luminescence, 1 h; series mostly up to 115 µM; note: nearly all actives have a fitted effect of over 50% in size
# Outline: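 Inhibition of CYP3A4 is measured as loss of light: the enzyme converts a proluciferin substrate to luciferin, detected luminescently. Reaction ran 1 h at room temperature with NADPH regeneration after a 10 min compound preincubation.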
# Potency is the fitted concentration of half-maximal effect.
# Chain of Cytochrome P450 2C9 (Homo sapiens) (P11712 whole entry, looked up): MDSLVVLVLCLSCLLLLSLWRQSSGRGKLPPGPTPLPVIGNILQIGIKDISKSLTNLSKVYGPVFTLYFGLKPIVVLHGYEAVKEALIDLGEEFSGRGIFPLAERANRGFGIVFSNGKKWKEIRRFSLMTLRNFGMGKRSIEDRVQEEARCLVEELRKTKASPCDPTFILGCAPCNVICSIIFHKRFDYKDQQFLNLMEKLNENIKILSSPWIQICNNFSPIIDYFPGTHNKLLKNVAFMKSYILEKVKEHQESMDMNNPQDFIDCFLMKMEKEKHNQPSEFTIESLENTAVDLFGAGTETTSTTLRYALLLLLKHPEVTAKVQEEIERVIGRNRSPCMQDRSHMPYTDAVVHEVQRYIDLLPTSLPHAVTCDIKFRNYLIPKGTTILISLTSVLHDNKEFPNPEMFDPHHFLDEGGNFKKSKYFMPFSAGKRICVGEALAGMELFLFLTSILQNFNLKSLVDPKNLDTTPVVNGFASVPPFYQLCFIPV
# Chain of Cytochrome P450 1A2 (Homo sapiens) (P05177 whole entry, looked up): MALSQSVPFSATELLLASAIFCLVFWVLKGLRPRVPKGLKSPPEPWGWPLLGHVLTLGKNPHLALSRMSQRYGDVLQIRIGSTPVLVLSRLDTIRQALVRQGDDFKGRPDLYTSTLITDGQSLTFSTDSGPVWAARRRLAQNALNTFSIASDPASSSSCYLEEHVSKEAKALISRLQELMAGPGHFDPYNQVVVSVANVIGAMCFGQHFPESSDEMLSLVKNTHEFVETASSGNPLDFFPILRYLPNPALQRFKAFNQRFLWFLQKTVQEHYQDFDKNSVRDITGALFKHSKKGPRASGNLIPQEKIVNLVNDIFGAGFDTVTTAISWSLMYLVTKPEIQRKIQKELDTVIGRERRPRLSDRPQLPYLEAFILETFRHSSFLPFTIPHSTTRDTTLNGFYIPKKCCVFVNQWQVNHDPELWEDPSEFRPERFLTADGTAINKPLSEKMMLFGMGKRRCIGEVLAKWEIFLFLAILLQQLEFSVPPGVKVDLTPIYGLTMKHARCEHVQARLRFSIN
# Chain of Cytochrome P450 3A4 (Homo sapiens) (P08684 whole entry, looked up): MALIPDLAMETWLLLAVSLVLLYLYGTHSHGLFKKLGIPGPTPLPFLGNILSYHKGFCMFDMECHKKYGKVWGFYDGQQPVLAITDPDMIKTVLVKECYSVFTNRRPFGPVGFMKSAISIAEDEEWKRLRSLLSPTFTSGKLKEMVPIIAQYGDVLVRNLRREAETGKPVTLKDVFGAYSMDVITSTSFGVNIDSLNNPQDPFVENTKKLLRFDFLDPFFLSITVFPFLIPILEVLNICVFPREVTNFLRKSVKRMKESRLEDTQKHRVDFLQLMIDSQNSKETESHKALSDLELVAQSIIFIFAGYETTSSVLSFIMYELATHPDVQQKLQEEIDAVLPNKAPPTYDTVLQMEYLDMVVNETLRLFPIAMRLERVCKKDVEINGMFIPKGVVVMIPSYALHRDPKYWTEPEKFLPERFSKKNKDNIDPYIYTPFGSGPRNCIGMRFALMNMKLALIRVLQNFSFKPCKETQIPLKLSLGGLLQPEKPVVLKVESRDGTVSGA
# Chain of Cytochrome P450 2C19 (Homo sapiens) (P33261 whole entry, looked up): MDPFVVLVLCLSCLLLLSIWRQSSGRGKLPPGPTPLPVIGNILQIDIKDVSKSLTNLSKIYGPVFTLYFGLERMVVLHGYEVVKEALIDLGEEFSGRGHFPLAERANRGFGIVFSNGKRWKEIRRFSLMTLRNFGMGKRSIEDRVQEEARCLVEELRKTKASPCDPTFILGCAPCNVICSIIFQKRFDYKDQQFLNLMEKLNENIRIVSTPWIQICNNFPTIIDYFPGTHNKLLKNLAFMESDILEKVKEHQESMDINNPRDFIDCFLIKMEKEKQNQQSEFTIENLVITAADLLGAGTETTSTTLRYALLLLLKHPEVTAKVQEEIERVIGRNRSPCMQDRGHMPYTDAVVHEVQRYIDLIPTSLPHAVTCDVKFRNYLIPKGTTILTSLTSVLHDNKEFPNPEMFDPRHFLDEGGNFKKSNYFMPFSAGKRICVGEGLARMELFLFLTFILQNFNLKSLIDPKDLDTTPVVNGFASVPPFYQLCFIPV
# Chain of Voltage-gated inwardly rectifying potassium channel KCNH2 (Homo sapiens) (Q12809 whole entry, looked up): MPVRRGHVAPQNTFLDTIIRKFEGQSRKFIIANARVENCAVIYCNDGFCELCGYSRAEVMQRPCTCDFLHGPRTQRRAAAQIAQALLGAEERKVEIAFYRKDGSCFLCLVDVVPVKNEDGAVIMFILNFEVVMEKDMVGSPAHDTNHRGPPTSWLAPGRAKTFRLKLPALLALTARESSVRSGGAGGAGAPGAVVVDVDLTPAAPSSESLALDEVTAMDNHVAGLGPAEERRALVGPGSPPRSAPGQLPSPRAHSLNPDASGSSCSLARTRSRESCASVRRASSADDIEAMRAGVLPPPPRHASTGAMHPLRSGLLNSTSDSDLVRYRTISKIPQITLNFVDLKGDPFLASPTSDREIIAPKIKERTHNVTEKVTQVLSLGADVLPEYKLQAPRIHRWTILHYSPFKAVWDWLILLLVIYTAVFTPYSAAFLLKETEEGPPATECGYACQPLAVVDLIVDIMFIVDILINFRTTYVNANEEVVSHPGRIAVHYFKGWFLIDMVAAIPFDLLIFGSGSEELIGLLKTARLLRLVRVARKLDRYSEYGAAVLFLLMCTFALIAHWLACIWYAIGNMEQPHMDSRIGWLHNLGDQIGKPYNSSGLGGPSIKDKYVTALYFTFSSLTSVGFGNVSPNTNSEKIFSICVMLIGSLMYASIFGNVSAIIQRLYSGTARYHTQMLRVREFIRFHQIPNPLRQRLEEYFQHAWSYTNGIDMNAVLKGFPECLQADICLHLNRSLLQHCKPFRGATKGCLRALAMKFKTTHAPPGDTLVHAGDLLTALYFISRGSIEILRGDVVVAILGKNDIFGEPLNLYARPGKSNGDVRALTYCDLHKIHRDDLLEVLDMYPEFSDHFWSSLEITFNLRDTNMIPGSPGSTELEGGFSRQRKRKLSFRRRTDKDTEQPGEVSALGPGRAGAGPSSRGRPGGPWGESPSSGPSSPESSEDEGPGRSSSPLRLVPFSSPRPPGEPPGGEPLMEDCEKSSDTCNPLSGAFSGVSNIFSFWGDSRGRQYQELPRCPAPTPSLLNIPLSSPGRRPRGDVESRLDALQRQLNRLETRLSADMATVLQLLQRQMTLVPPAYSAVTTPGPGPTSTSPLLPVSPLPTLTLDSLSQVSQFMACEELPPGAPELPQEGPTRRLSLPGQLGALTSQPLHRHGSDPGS
SMILES,Potency [1],Potency [2],Potency [3],Potency [4],Potency [5],"activity change, negative = inhibition [1]","activity change, negative = inhibition [2]","activity change, negative = inhibition [3]"
C=C(C)C(=O)OC(C)C,inactive,inactive,inactive,inactive,inactive,,,
Cc1ccc(C(N)=O)cc1N,44.8 µM (active),inactive,35.6 µM (active),inactive,inactive,,,
Cc1cc(O)ccc1N,17.9 µM (active),20.1 µM (active),17.9 µM (active),inactive,11.3 µM (active),,,
Cl/C(=C\n1cncn1)c1ccc(Cl)cc1Cl,1.38 µM (active),15.5 µM (active),1.55 µM (active),inactive,inactive,,,
N#Cc1cc2ccccc2c2ccccc12,35.8 µM (active),35.8 µM (active),0.0636 µM (active),inactive,,,,
C=Cc1c(C)c2cc3[nH]c(cc4nc(cc5nc(cc1[nH]2)C(C)=C5CCC(=O)O)C(CCC(=O)O)=C4C)c(C)c3C=C,inactive,inactive,inactive,inactive,inactive,,,
CC1(C)[C@H]2CC[C@]1(C)[C@H](O)C2,inactive,inactive,inactive,inactive,inactive,,,
O=C(O)C1CCC(C(=O)O)CC1 (stereo not given),inactive,inactive,inactive,inactive,inactive,,,
CC(C)(C)C(=O)OCOP(=O)(COCCn1cnc2c(N)ncnc21)OCOC(=O)C(C)(C)C,inactive,inactive,inactive,inactive,,,,
CCCC(=O)OCC,inactive,12.6 µM (active),inactive,inactive,inactive,,,
C=C(C)C(=O)OCCOc1ccccc1,31.7 µM (active),35.6 µM (active),25.2 µM (active),inactive,inactive,,,
CC(=O)c1c(C)c([N+](=O)[O-])c(C(C)(C)C)c([N+](=O)[O-])c1C,31.7 µM (active),inactive,11.2 µM (active),inactive,,,,
CN(C)CC[C@@H](c1ccc(Br)cc1)c1ccccn1,inactive,inactive,24.5 µM (active),inactive,inactive,,,
CC(O)C1CCCCC1 (stereo not given),inactive,inactive,inactive,inactive,inactive,,,
O=C1[C@H](CC[C@H](O)c2ccc(F)cc2)[C@@H](c2ccc(O)cc2)N1c1ccc(F)cc1,2.75 µM (active),8.71 µM (active),,,,,,
c1ccc(OCc2ccc(CCCN3CCOCC3)cc2)cc1,38.9 µM (active),38.9 µM (active),inactive,12 µM (active),,,,
CCOC(=O)C1=C(C)NC(C)=C(C(=O)OC)C1c1cccc([N+](=O)[O-])c1 (stereo not given),1.55 µM (active),0.977 µM (active),inactive,inactive,,,,
C=CC[N+]1([C@H]2C[C@H]3[C@@H]4CC[C@H]5C[C@H](OC(C)=O)[C@@H](N6CCCCC6)C[C@]5(C)[C@H]4CC[C@]3(C)[C@H]2OC(=O)CC)CCCCC1,inactive,inactive,inactive,inactive,,,,
O=C(CCN1CCN2CCCC2C1)N1c2ccccc2Sc2ccc(Cl)cc21 (stereo not given),,,,,,-4.46% [at 23.6 µM],11.9% [at 23.6 µM],-23.8% [at 23.6 µM]
CCCCCCc1ccc(N)cc1,3.56 µM (active),17.8 µM (active),28.3 µM (active),inactive,35.6 µM (active),,,
SC1CCCC1,inactive,inactive,inactive,inactive,inactive,,,
C#CCOC(=O)[C@@H](C)Oc1ccc(Oc2ncc(Cl)cc2F)cc1,17.7 µM (active),31.6 µM (active),5 µM (active),,,,,
Nc1nc(N)c(-c2ccccc2)s1,inactive,inactive,30.9 µM (active),inactive,,,,
O=C(O)COC(=O)Cc1ccccc1Nc1c(Cl)cccc1Cl,inactive,13.8 µM (active),inactive,inactive,inactive,,,
CCN(CC)CCNC(C(=O)OCCC(C)C)c1ccccc1 (stereo not given),inactive,inactive,inactive,9.52 µM (active),,,,
O=C(O)C(c1ccc(Cl)cc1)c1ccc(Cl)cc1,28.3 µM (active),15.9 µM (active),inactive,inactive,,,,
CCCCOC(=O)c1ccccc1C(=O)OCC(CC)CCCC (stereo not given),6.33 µM (active),12.6 µM (active),12.6 µM (active),inactive,,,,
CCCC[C@H]1CN(CC2CCOCC2)C(=O)OC12CCN(C1(C)CCN(C(=O)c3c(C)ncnc3C)CC1)CC2,inactive,inactive,35.2 µM (active),12.2 µM (active),,,,
O=S1(=O)c2cccc3cccc(c23)N1CCCN1CCN(c2ccc(F)cc2)CC1,24.5 µM (active),inactive,15.5 µM (active),,,,,
